# Assay results from PubChem BioAssay AID1745845 (National Center for Advancing Translational Sciences (NCATS), 2022).
# About 2,600 (0.72%) of roughly 360,000 compounds were called active. Roughly 5% stayed inconclusive and do not appear here. The list comes from a sample in which actives are over-represented; it also holds similar structures and randomly drawn compounds. Unmarked numbers belong to inactive results. The call rests on the fitted dose curve; in most records, active means well fitted inhibition curve with a large enough effect; inconclusive means small, poorly fitted or top-dose-only effect; inactive means no such curve, though single readings can be large or run the other way.
# Experiment: Primary qHTS for Inhibitors of ATXN expression; further: nearly all actives have a fitted effect of over 55% in size
# Details: HEK-293 ATXN2-luciferase reporter, luminescence, 24 h; series mostly up to 57 µM; activity change, negative = inhibition: at the top concentration
# Description: University of Utah School of Medicine, Salt Lake City, Utah
# Spinocerebellar ataxia type 2 (SCA2) is a multisystem neurodegenerative disease caused by a dominantly acting mutation leading to expansion of a polyQ domain in the ataxin-2 protein (ATXN2). SCA2 patients develop progressive ataxia and later lose function in other neuronal systems. Prominent parkinsonian signs develop in some patients. Like many neurodegenerative disorders, no symptomatic or disease-modifying treatments are known.
# The primary objective of the proposed research is to identify compounds inhibiting ATXN2 expression and to test them for efficacy in SCA2 mouse models. We have developed a cell-based assay paired with an in vivo mouse model using identical luciferase expression constructs. This approach takes advantage of an ATXN2-luciferase transgene, with the luciferase gene flanked by the upstream and downstream portions of the ATXN2 gene. Here we describe a 5-7 dose quantitative high thoroughput screen (qHTS) for compounds lowering ATXN2 expression. We screened the NIH Molecular Libraries Small Molecule Repository (MLSMR) and NCGC's mechanistically annotated (MIPE) and drug repurposing (NPC) collections of compounds for lowering expression of an ATXN2-luciferase reporter in HEK-293 cells. The assay is a multiplexed cell viability assay to ensure target reduction in the absence of cytotoxicity. Secondary qHTS assays included a CMV-luciferase reporter expressed in HEK-293 cells as well as a biochemical assay using recombinant luciferase to detect inhibitors of the reporter enzyme. Compounds that inhibit ATXN2 expression but is not cytotoxic were selected for confirmatory and secondary screens.
# PROTOCOL TABLE (as described by Inglese J, Shamu CE and Guy RK. 2007)
# SEQUENCE No. (e.g., 1, 2, 3, etc.); […] (e.g., Cells, Incubation, Reagent, etc.); VALUE; DESCRIPTION.
# 1; Cells; 4 uL; white, solid bottom, 1536-well Greiner assay plate.
# 2; Incubation; 2 hr; 37 degree C in 5% humidified CO2.
# 3; Compounds; 23 nL; Kalypsis pintool (Wako USA) equipped with a 1536-well pin head.
# 4; Incubation; 24 hr; 37 degree C in 5% humidified CO2.
# 5; Reagent; 1 uL; Gly-Phe-7-Amino-4-trifluoromethylcoumarin.
# 6; Incubation; 30 min; 37 degree C in 5% humidified CO2.
# 7; Detection; Fluorescence; ViewLux plate reader (PerkinElmer).
# 8; Reagent; 3 uL; SteadyGlo luciferase solution (Promega).
# 9; Incubation; 5 min; room temperature.
# 10; Detection; Luminescence; ViewLux plate reader (PerkinElmer).
# NOTES (numbers refer to Sequence numbers above)
# 1. S2 cells expressing ATXN2-luciferase reporter were suspended in phenol-red free DMEM and dispensed in assay plates using a Multidrop Combi dispenser (Thermo Fisher Scientific).
# 2. Assay plates were incubated. Evaporation was prevented by covering assay plates with metal lids containing holes to allow gas diffusion.
# 3. Compounds were added in a dose response manner with the final concentrations of 57, 11.4, 2.28, 0.46, 0.091, 0.018, 0.0037 uM. Vehicle-only plates, with DMSO being pin-transferred to columns 5-48, were inserted uniformly at the beginning and the end of each library to monitor and record any shifts in assay performance.
# 5. 125 uM Gly-Phe-7-Amino-4-trifluoromethylcoumarin (MP Biomedicals) working concentration was used at a final concentration of 25 uM.
# 7. To assess cell viability; the assay plates were read using the ViewLux high-throughput CCD imager (PerkinElmer), wherein single end-point fluorescence measurement was acquired (excitation 405/10; emission 540/25 nm).
# 8. Detection reagent SteadyGlo Luciferase (Promega) was added to the assay plate.
# 10. Luminescence is then measured on the ViewLux imager equipped with a clear emission filter using a 2 sec exposure. All screening operations were performed on a fully integrated robotic system (Kalypsys) containing one RX-130 and two RX-90 anthropomorphic robotic arms (Staubli).
# […]
# On the % scale 0 is the no-effect control and ±100 the full control effect; potency means the concentration at half of the fitted maximal effect.
Compound,"activity change, negative = inhibition",Potency
Cc1nc(Nc2ccccc2C)c2cnn(C)c2n1,-6.74%,
COc1ccc(Cc2nnc(SC)[nH]c2=O)cc1,-0.583%,
CCCCCc1c(-c2ccc(OC)c(OC)c2)ncn1CCc1ccccc1OC,-19.7%,
Cc1nn(-c2ccc(F)cc2)c(-n2cccc2)c1C(=O)N1CCN(c2ccccc2)CC1,-12.5%,
O=C(Nc1cccc2cccnc12)c1cccc2c(Br)cccc12,8.25%,
Cc1ccc2[nH]c(=O)c(CN(CCCN(C)C)C(=O)Nc3cccc(Cl)c3)cc2c1,,15.8 µM (active)
CCCCC[C@H](C)N1C[C@@H](COCc2ccccc2)Oc2cc(N3CC[C@@H](N(C)C)C3)ccc2S1(=O)=O,,31.6 µM (active)
CCc1nc2c(OCc3ccc(C(=O)OC)cc3)cccn2c1N(C)C(=O)C(C)C,-11.4%,
CC1=CC(C)(C)Nc2ccc(OC(=O)C(Cc3ccccc3)N3C(=O)C4CCCCC4C3=O)cc21 (centres undefined),-33.8%,
CCCNC(=O)CCC(=O)N1Cc2ccccc2Oc2ncccc21,-2.06%,
CCNC(=O)c1cc2n(n1)CCCN(Cc1ccc(C)cc1)C2=O,-4.43%,
O=[N+]([O-])c1ccccc1/C=C/CN1CCCC(CO)C1 (centres undefined),-14.6%,
Cc1nc2c(OCc3ccc(Cl)cc3Cl)cccn2c1N(C)CC1CC1,-0.165%,
O=C(NC1CCCC1)C1c2ccccc2OCC(=O)N1CC(F)(F)F (centres undefined),1.35%,
Cc1cc([N+](=O)[O-])ccc1NCc1cccc([N+](=O)[O-])c1,-16.2%,
O=C(NCC12CC3CC(CC(C3)C1)C2)c1cc2nc(-c3ccccc3)cc(C(F)(F)F)n2n1,12.1%,
CS(=O)(=O)N1CCN(C(=O)c2cc3ccccc3oc2=O)CC1,2.31%,
COc1cc(/C=N/NC(=O)c2cc(-c3ccccc3C)nc3ccccc23)cc(OC)c1O,1.95%,
CC(OC(=O)c1ccc(Cl)cc1O)C(=O)NCCC1=CCCCC1 (centres undefined),5.4%,
COc1ccc(CNc2nc(-c3ccccc3)nn2C(=O)c2ccccc2OC)cc1,11.6%,
Cc1ccc(OCCn2c(CNc3ccccc3C)nc3ccccc32)cc1,-14.1%,
CCCCC(=O)NC(c1ccc(OC)c(OC)c1)c1ccc2cccnc2c1O (centres undefined),,5.01 µM (active)
Cc1nnc(N2CCC(C(=O)Nc3ccc(F)cc3)CC2)c2nn(-c3ccc(Cl)cc3)c(C)c12,,25.1 µM (active)
C[C@@H]1C[C@@H]2O[C@H]2/C=C\C=C\C(=O)Cc2c(Cl)c(O)cc(O)c2C(=O)O1,,4.74 µM (active)
CC(C)(C)OC(=O)N1CCC(c2c(C(=O)Nc3ccc4c(c3)OCO4)cnn2-c2ccccc2)CC1,-3.01%,

Compound,"activity change, negative = inhibition",Potency
COc1ccc(CCNC(=O)CCc2ccccc2O)cc1OC,-8.28%,
CCc1c2c(nc3ccc(O)cc13)-c1cc3c(c(=O)n1C2)COC(=O)[C@]3(O)CC,,0.0061 µM (active)
CSc1nc(-c2ccc(F)cc2)nc2c1Cc1c(CO)cnc(C)c1O2,0.751%,
CSc1ncnc2c1ncn2CCCNCc1ccco1,-8.18%,
C/C(=N\NC(=O)Cc1ccc(Cl)cc1)c1ccccn1,,3.16 µM (active)
Cc1cc(Cl)ccc1-c1nc(NCCN(C)C)nc2ccsc12,-22.9%,
C=CCn1c(C)cc(C(=O)CN2C(=O)c3ccccc3C2=O)c1C,,7.08 µM (active)
CC(CN1CCCCC1)OC(=O)c1ccccc1Cl (centres undefined),-8.37%,
O=C1CC(c2nnc(Cc3ccc(Cl)cc3)o2)CN1c1ccccc1 (centres undefined),-6.28%,
CNC(=O)c1ccsc1NC(=O)c1ccc(S(=O)(=O)N2CCOCC2)cc1,8.05%,
COc1ccc2cc1Oc1ccc(cc1)C[C@H]1c3cc(c(OC)cc3CCN1C)Oc1c(O)c(OC)cc3c1[C@H](C2)N(C)CC3,,25.1 µM (active)
Cc1ccccc1CSc1nc(-c2ccccc2)nc2c1Cc1c(CO)cnc(C)c1O2,9.66%,
Cc1cc(-n2nc(C)cc2C)n2ncc(-c3ccccc3)c2n1,22.1%,
COc1ccc(/C=C2/SC(=O)N(CCCCCC(=O)Nc3ccccc3C(=O)O)C2=S)cc1,,10 µM (active)
CNN/C(N=Cc1ccc([N+](=O)[O-])s1)=N\S(=O)(=O)c1cc(C)c(Cl)cc1SCc1ccccc1,4.25%,
CC(C)(O)C(=O)NN(C(=O)c1ccccc1)c1cccc(Br)c1,-5.23%,
CCCCCn1c(=O)[nH]c2cc(C(=O)NCCN(C)CCCC)ccc2c1=O,-7.68%,
O=C(CNC(=O)c1cccnc1)N/N=C/c1cc(Br)c(O)c(Br)c1,,inactive
COc1cccc(-c2cccc(NC(=O)C3CCN(C4CCC4)CC3)c2)c1,3.94%,
COc1ccccc1-n1nnnc1SCC(=O)NC(=O)Cc1ccccc1,1.79%,
COc1ccccc1NC(=O)C1=C(C)Nc2nc(SCC(=O)c3ccc(C)cc3)nn2C1c1ccccc1C (centres undefined),6.42%,
COc1ccc(-c2cc(-c3ccccc3)nc3c2COc2ccc(Cl)cc2-3)cc1,0.0064%,
CN(Cc1ccc(F)cc1)C(=O)CN1C(=O)c2ccccc2S1(=O)=O,20.2%,
COC(=O)[C@@]1(Sc2ccc(C)cc2)CC(=O)N(c2cccc(SC)c2)[C@@H]1c1ccccc1,-25.3%,
COC(=O)/C=C(/C)N,-1.98%,

Compound,"activity change, negative = inhibition",Potency
Cc1cc(N/C=C\C(=O)c2ccc(Cl)c(Cl)c2)no1,19%,
CO[C@H]1C[C@@H]2CC[C@@H](C)[C@@](O)(O2)C(=O)C(=O)N2CCCC[C@@H]2C(=O)O[C@H]([C@@H](C)C[C@@H]2CC[C@H](O)[C@H](OC)C2)CC(=O)[C@H](C)C=C(C)[C@@H](O)[C@@H](OC)C(=O)[C@H](C)C[C@H](C)C=CC=CC=C1C,0.805%,
COc1cc(C(CCN2CCN(c3ccccc3)CC2)c2c(OC)cc(OC)c3ccc(=O)oc23)cc(OC)c1OC (centres undefined),-2.17%,
Cc1cccc(C(=O)NCCc2nc3ccccc3n2Cc2ccccc2Cl)c1,-3.57%,
CSc1ncnc2c1ncn2CCCNCC1CCCCC1,-12.5%,
CCOC(=O)Cn1c(=O)n(-c2ccccc2OC)c2nc(-c3cccc(F)c3)nc(C(N)=O)c21,-23.1%,
Cc1cc(NC(=O)c2cccc(Cl)c2)ccc1-c1cc2ccccc2oc1=O,8.33%,
CC(C)C[C@H]1CNC(=S)N1C[C@H]1CCCN1C[C@H](Cc1ccc(O)cc1)N1C[C@H](Cc2ccc(O)cc2)N(CC2CCCCC2)C1=S,,28.2 µM (active)
COc1ccc(Cl)cc1N(CC(=O)N/N=C/c1ccc(OCC(N)=O)cc1)S(C)(=O)=O,0.328%,
O=C(CSc1cccc2cccnc12)N/N=C/c1cccnc1,,22.4 µM (active)
Cc1nnc(N/N=C/c2ccccn2)[nH]c1=O,,2 µM (active)
Fc1ccc2[nH]c3c(N4CCN(Cc5ccc6c(c5)OCO6)CC4)ncnc3c2c1,,14.1 µM (active)
COC(=O)Cc1ccc(OCC(=O)Nc2ccc(OC(F)(F)F)cc2)cc1,-6.45%,
CCN(CC)CCN(C(=O)c1cccc([N+](=O)[O-])c1)c1nc2ccc(OC)cc2s1,3%,
COc1ccc(-c2nc3ccccc3o2)cc1NC(=O)c1cc([N+](=O)[O-])ccc1N1CCOCC1,14.3%,
O=c1c2ccccc2ncn1/N=C/c1ccccc1,8.36%,
CN(C)CCN(C(=O)C1=COCCO1)c1nc2ccc(Cl)cc2s1,-17.5%,
Cc1cc(N/N=C\c2ccc(Br)cc2)nc(-n2nc(C)cc2C)n1,,10 µM (active)
CCOc1cc2[nH]c(=O)n(Cc3ccc(C(=O)NCCN(CC)CC)cc3)c(=O)c2cc1OCC,-1.01%,
CC=CCC=CCCC(=O)[C@H]1O[C@@H]1C(N)=O,6.5%,
Cc1nc2ccccc2nc(C)c1=NOCc1ccc(Cl)cc1Cl,-23.9%,
CCOC(=O)c1c(C)[nH]c(C)c1S(=O)(=O)N1CCCC(C(=O)NCc2ccccc2Cl)C1 (centres undefined),13.6%,
CCOc1ccc(CNC(=O)c2cccc(Nc3nc4ccccc4n4nnnc34)c2)cc1OC,13.1%,
CCC(=O)N1CCc2cc(Br)cc(S(=O)(=O)CCC(=O)NCc3ccccc3OC)c21,-9.55%,
Cc1nn(Cc2ccccc2Cl)c(C)c1NC(=O)Cn1nc([N+](=O)[O-])c(Cl)c1C,-2.31%,

Compound,"activity change, negative = inhibition",Potency
CCN(CCCNC(=O)CSc1cc(=O)n(C)c2cc(Cl)ccc12)c1cccc(C)c1,0.149%,
O=C(COc1ccc(Cl)cc1Cl)N/N=C/c1ccccn1,-9.91%,
O=C(Nc1nc2ccc([N+](=O)[O-])cc2s1)c1ccc(S(=O)(=O)N2CCCc3ccccc32)cc1,,13.4 µM (active)
Cc1ccc(S(=O)(=O)N2CCC(C(=O)Nc3cc(C)ccc3C)CC2)cc1,-3.58%,
CCC(=O)N1CCc2cc(S(=O)(=O)NCCC(=O)Nc3cccc(C)c3C)ccc21,10.8%,
CC(OC(=O)c1ccc([N+](=O)[O-])cc1)C(=O)NCC1CCCCC1 (centres undefined),-4.37%,
Cc1ccc(CNC(=O)CCc2c(C)nc3c(c(C)nn3-c3ccccc3)c2C)cc1,5.92%,
Cc1cc(C)c2nc3nc(C)cc(C)c3c(N)c2c1,,25.1 µM (active)
Cc1ccc(-n2c(SCC(=O)N/N=C/C=C/c3ccccc3[N+](=O)[O-])nc3ccccc3c2=O)cc1,-2.09%,
Cc1cc(C)cc(NS(=O)(=O)c2cc3c(cc2C)NC(=O)CO3)c1,-22.7%,
CC1CCCN(C(=O)CN2C(=O)c3ccccc3S2(=O)=O)C1 (centres undefined),2.01%,
Cc1ccc(-n2c(SCC(=O)Nc3cccc(F)c3)nc3c(oc4ccccc43)c2=O)cc1C,14.2%,
CC(C)OC(=O)c1ccc(NCc2cc(O)ccc2O)cc1Cl,,17.8 µM (active)
COc1ccccc1CNC(=O)NCc1noc2ccc(C)cc12,-5.43%,
CN(C)CCNC(=O)c1ccc(Cl)c2cc3ccccc3nc12,,8.91 µM (active)
O=C(/C=C/c1ccc([N+](=O)[O-])o1)NNC(=O)c1ccc(F)cc1,,6.31 µM (active)
C[C@H]1C[C@H]2[C@@H]3CCC4=CC(=O)C=C[C@]4(C)[C@@H]3C(=O)C[C@]2(C)[C@@]1(O)C(=O)CO,-1.21%,
COc1ccc(NC(=O)Nc2cccc(-c3noc(C)n3)c2)cc1,3.77%,
COc1ccc(NC(=O)CCC(=O)Nc2cc(OC)c(NC(=O)c3ccco3)cc2OC)c(OC)c1,-5.94%,
O=[N+]([O-])c1c(NCCO)cc(Sc2nc3ccccc3s2)c2nonc12,,14.1 µM (active)
COc1ccc(C(O)c2nc(-c3ccc(OC)nc3)cs2)cc1 (centres undefined),5.41%,
CSc1ncnc2c1ncn2CC(=O)C1CCC2C3CCC4=CC(=O)CCC4(C)C3CCC12C (centres undefined),,22.4 µM (active)
Cc1ccc(C)c(N2CCN(C(=O)CCCn3c(=O)c4cccn4c4cccnc43)CC2)c1,-30.8%,
Cc1cc(C)n(-c2c(F)c(F)c(COC(=O)c3ccccc3)c(F)c2F)n1,5.42%,
